Bioassay records from PubChem.
A selection: hits, their analogues and other compounds. The true share with any hit is near 19%.
DT40 TDP1 no CPT – qHTS for Inhibitors of human tyrosyl-DNA phosphodiesterase 1 (TDP1): qHTS in cells in absence of CPT; DT40 Tdp1-/- hTDP1 cells, no CPT, ATP luminescence, 48 h; Potency, µM (titrated, usually from 46.2 µM), without a hit: at the highest dose activity change, negative = growth inhibition, most hits filed as inhibitors; 15% of 420,000 active; further: potency means the concentration at half of the fitted maximal effect; nearly all actives have a fitted effect of over 55% in size
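Seeded 400 DT40-hTDP1 cells/well (vehicle DMSO, no 20 nM CPT); pinned compounds; ≥48 hr at 37 °C; CellTiter-Glo luminescence as viability measure.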
DT40 TDP1 CPT – qHTS for Inhibitors of human tyrosyl-DNA phosphodiesterase 1 (TDP1): qHTS in cells in presence of CPT. 12% of 420,000 active. chicken DT40 Tdp1-/-;hTDP1 cells + 20 nM CPT, ATP luminescence, 48 h. AID 686979, 2013. Potency, µM (series often up to 46.2 µM), for the others: at the top dose activity change, negative = growth inhibition, hits mostly inhibitors; further: potency means the concentration at half of the fitted maximal effect; nearly all actives have a fitted effect of over 55% in size
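Cell growth measured by CellTiter-Glo luminescence after a minimum 48 h, 37 C compound exposure with 20 nM CPT in Tdp1-knockout DT40 cells stably expressing hTDP1, seeded 400/well; qHTS titration format.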
ELG1 repair inh – qHTS screen for small molecules that inhibit ELG1-dependent DNA repair in human embryonic kidney (HEK293T) cells expressing luciferase-tagged ELG1. HEK293T ELG1-luciferase reporter, luminescence, 16 h; DNA damage induced by 5-fluorouridine. Potency, µM (highest dose often 46.1 µM), for inactives: at the highest dose activity change, negative = inhibition, hits mostly inhibitors. 2.3% of 330,000 active. AID 504467, 2011; further: potency means the concentration at half of the fitted maximal effect; nearly all actives have a fitted effect of over 55% in size
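Quantitative HTS, concentration-response format. 2,000 cells/well co-treated with 5-fluorouridine and compound, 16 hr in 5% CO2 at 37 °C; ONE-Glo luminescence read after 30 min.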
HT1080 IDH1KD tx – qHTS for induction of synthetic lethality in tumor cells producing 2HG: qHTS for the HT-1080-IDH1KD cell line; HT-1080 IDH1 knockdown viability, ATP luminescence, 48 h; Potency, µM (doses to about 46.1 µM), inactives show top-dose activity, negative = toxicity, most hits filed as cytotoxic; 2% of 360,000 active; AID 686971, 2013;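 further: potency means the concentration at half of the fitted maximal effect; 0% = DMSO wells and -100% = cell-free medium wells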
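Luminescent ATP read-out (CellTiter-Glo, 10 min at room temperature) after 48 h compound exposure at 37 °C gave viability of IDH1-knockdown HT-1080 cells. Activity was normalised to DMSO and cell-free wells, then fitted as concentration-response curves.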
HT1080-NT tox – qHTS for induction of synthetic lethality in tumor cells producing 2HG: qHTS for the HT-1080-NT fibrosarcoma cell line; HT-1080-NT fibrosarcoma viability, CellTiter-Glo ATP luminescence, 48 h; Potency, µM (top dose mostly 46.1 µM), for the others: top-dose activity, negative = less viability, actives largely listed as cytotoxic; 1.6% of 360,000 active; AID 686970, 2013;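 further: NT is the 2HG producing partner of a matched IDH1 knockdown line; potency means the concentration at half of the fitted maximal effect; 0% = DMSO-treated cells and -100% = media-only wells without cells; nearly all actives have a fitted effect of over 55% in size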
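A 48-hour cytotoxicity screen used HT-1080-NT cells plated 2 hours before compound delivery. ATP-based CellTiter-Glo luminescence measured viability, normalized to DMSO and no-cell controls.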
IL1B secr inh – qHTS for Inhibitors of Inflammasome Signaling: IL-1-beta AlphaLISA Primary Screen | THP-1 LPS/ATP IL-1B secretion, AlphaLISA, 16 h; active compounds read low | 4.7% of 360,000 active | AID 743279, 2014 | activity change, % at 57.5 µM; in the data active means activity change below about -50%; inconclusive means mostly about -30% to -49%
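THP-1 cells pretreated 1 hr with compounds (up to 57.5 uM final), then stimulated with LPS (250 ng/mL final) plus ATP (1.25 mM final); secreted IL-1B measured by AlphaLISA after 16 hr, decreased signal indicating inhibition.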
Starred values were filed as active, the others as inactive; i = inactive; ? = inconclusive; / = no result shown; [ ] = dose if it differs, or a comment. Unless noted, the call rests on the fitted dose curve; in most records, active means well fitted curve in the direction sought with a large enough effect; inconclusive means small, poorly fitted or top-dose-only effect, or another doubt; inactive means no such curve, though single readings can be large; an effect the other way counts as inactive or inconclusive. Unless noted, on the % scale 0 is the no-effect control and ±100 the full control effect.

SMILES | DT40 TDP1 no CPT | DT40 TDP1 CPT | ELG1 repair inh | HT1080 IDH1KD tx | HT1080-NT tox | IL1B secr inh
CCc1ccccc1NC(=O)CN1C(=O)c2ccccc2Sc2ncccc21 | ? | -13% | / | / | / | /
CCc1ccc(/C=C2\SC(=S)N(CCCC(=O)N(CCO)c3ccccc3)C2=O)cc1 | 16µM* | ? | / | ? | ? | -70*
COc1ccc(-c2cc(C)cc3c2OC(CNC(=O)/C=C/c2ccncc2)C3)nn1 (stereo unspecified) | ? | -58% | / | / | / | /
Cc1cc(C)nc(NC(=O)CN2C(=O)c3ccccc3S2(=O)=O)n1 | -10% | 4% | ? | 5% | 1% | 12
CC(=O)c1cccc(NC(=O)COC(=O)c2n[nH]c3ccccc23)c1 | ? | -19% | -9% | 10% | ? | 23
CCc1ccc(C(=O)c2cn(CC(=O)Nc3ccc(Cl)cc3)c3cc4c(cc3c2=O)OCO4)cc1 | 16µM* | 15µM* | / | / | / | /
COc1ccc(CNCCCn2cnc(C(=O)Nc3ccc(C)c(C)c3)n2)cc1 | 16µM* | ? | / | -11% | -7% | -17
Cc1ccc2nc(SCC(=O)NCC3Cc4cc(-c5ncccc5C)ccc4O3)[nH]c2c1 (stereo unspecified) | ? | 3%[9.04 µM] | / | / | / | /
COc1cccc(C(=O)O/N=C(\N)CS(=O)(=O)c2ccccc2)c1 | 16% | -26% | ? | 16% | 14% | 30
O=C(Nc1ncc(S(=O)(=O)c2ccc([N+](=O)[O-])cc2)s1)c1ccc2ccccc2c1 | ? | 16µM* | -23% | -23% | -17% | 7
O=C(O/N=C1\C(=O)N(c2ccccc2)c2ccccc21)C1CC1 | -19% | ? | -13% | -21% | -18% | -8
CC(C)C[C@@H](COCc1ccc([N+](=O)[O-])cc1)N1CCN(C(=O)c2ccc(C(F)(F)F)cc2)CCC1=O | 16µM* | ? | / | ? | -22% | -24
c1ccc(-c2oc3ncnc(NCCCN4CCOCC4)c3c2-c2ccccc2)cc1 | 23µM* | ? | ? | -11% | -13% | -22
COc1cc(C(=O)Nc2ccc(Br)cc2C(=O)c2cc(OC)c(OC)c(OC)c2)cc(OC)c1OC | 3.7µM* | 13µM* | ? | ? | ? | 29
COCCNc1nc2cc(-c3ccc(C)cc3)sc2c(=O)n1C | ? | ? | / | 20% | 5% | 12
O=C(C[C@H]1C/C=C\CC[C@H](Cc2ccc(F)cc2)C(=O)OC[C@H]2CCCN2C1=O)N[C@@H](CO)Cc1ccccc1 | 15µM* | ? | -11% | -4% | -6% | 2
COc1ccc(CCNC(=O)Cc2ccc(NS(=O)(=O)c3ccc(F)cc3)cc2)cc1OC | -15% | -8% | -22% | 8% | 0% | ?
CCCCCN(C(=O)CCC(=O)OCC(=O)c1c(C)cc(C)cc1C)c1c(N)n(CCCC)c(=O)[nH]c1=O | ? | ? | -17% | -9% | -14% | -77*
CCOC(=O)C1CCCN(Cc2cn3c(-c4ccc(Br)cc4)nnc3s2)C1 (stereo unspecified) | 6.5µM* | 5.2µM* | / | / | / | /
CCCCn1nc(C(=O)Nc2cc(C(F)(F)F)ccc2N2CCOCC2)ccc1=O | 3.7µM* | 23µM* | ? | -8% | -14% | -26
NC(=O)c1ccccc1-c1nc(-n2ccnc2)c2ccccc2n1 | 9% | 6% | / | / | / | /
Cc1cc(C)c(C(=O)/C=C/C=C/c2ccccc2)c(=O)[nH]1 | -28% | -23% | 8% | -3% | -3% | -79*
Cc1cccn2c(=O)c3cc(C(=O)NC4CCCC4)c(=N)n(CC4CCCO4)c3nc12 (stereo unspecified) | ? | -20% | -20% | 6% | -3% | 10
Cn1c(O)c(/C=N/NC(=O)c2cc3ccccc3cc2O)c2ccccc21 | 15µM* | 16µM* | ? | ? | 16µM* | 83
CSc1nc2[nH]c(=O)n(O)c(=O)c2n1Cc1ccccc1 | 18µM* | ? | / | ? | ? | -9
SMILES | DT40 TDP1 no CPT | DT40 TDP1 CPT | ELG1 repair inh | HT1080 IDH1KD tx | HT1080-NT tox | IL1B secr inh
CCOC(=O)N1CCN(C(=O)CNC(=O)c2ccc(Br)cc2)CC1 | 2% | 3% | 4% | 9% | 1% | -2
CCOC(=O)[C@@H]1[C@H]2COc3ccc(Br)cc3[C@@H]2N2C(=O)N(c3ccc(Cl)cc3)C(=O)[C@@]12C | 16µM* | 21µM* | 10% | -13% | -14% | 0
CC(C)(C)C(c1nc2ccccc2[nH]1)n1c(-c2cccc(S(C)(=O)=O)c2)nc2ccccc21 (stereo unspecified) | 13µM* | 10µM* | / | 9% | 2% | ?
Cc1occc1C(=O)Nc1cccc(-c2nc(CNC(=O)c3ccc(N4CCCCC4)cc3)c(C)o2)c1 | 18µM* | ? | / | / | / | /
CCc1ccc(-n2c(=O)c3c(C)c(C)sc3n(CC(=O)NCc3ccc(C)cc3)c2=O)cc1 | 2% | -3% | / | / | / | /
CCCCN(C(=O)c1cnccn1)c1c(N)n(CCC)c(=O)[nH]c1=O | 5% | -4% | 0% | 6% | 6% | 17
O=C(NC1CCCC1)C1CCN(C(=O)c2ccc(Cl)cc2Cl)CC1 | -1% | 7% | 2% | 6% | 18% | 12
COc1ccc(CNC(=O)CSc2cccc3cccnc23)cc1 | -4% | -4% | 10% | 5% | 8% | 6
O=C(NCCC1CCCCN1S(=O)(=O)c1cccs1)C(=O)Nc1ccccc1F (stereo unspecified) | 23µM* | ? | -14% | 6% | 5% | 4
CCCCCCn1cc(CN2CC(N(C)CCC)CS2(=O)=O)nn1 (stereo unspecified) | 0% | 0% | / | 4% | 0% | -2
NNc1nc(-c2ccccc2)c2ccccc2n1 | -3% | 4% | -9% | -12% | -23% | 93
CCOc1ccc(/C=C/C(=O)NCCc2ccc(OC)c(OC)c2)cc1 | 23µM* | ? | -16% | 3% | -1% | -2
CC(C)c1ccc(OCC(=O)NC2CC(C)(C)NC(C)(C)C2)c(Br)c1 | ? | ? | -2% | ? | -27% | -62*
Cc1ccc(S(=O)(=O)Nc2cc(S(=O)(=O)N3CCOCC3)ccc2NCC2CCCO2)cc1 (stereo unspecified) | -8% | 1% | 8% | 12% | 7% | 27
Cc1ccc(C(=O)Nc2cccc(-c3nc(CNC(=O)c4cccc(C)c4C)c(C)o3)c2)s1 | 21µM* | 23µM* | / | / | / | /
